# Results published in PubChem BioAssay (EPA / NIEHS).
# Inconclusive results are not listed. Calls of active or inactive are those of the source. Rule for the calls: active = hit-call score of the fitted dose curve at least 0.9, where 1 is the maximum; inconclusive = response in the unintended direction; inactive = score below 0.9.
# Experiments:
# [1] = target: D(1A) dopamine receptor (Homo sapiens) (UniProt P21728); test: NVS_GPCR_hDRD1: NovaScreen (NVS) G Protein-Coupled Receptor Assay for human Dopamine Receptor D1 (DRD1) (AID 2283269)
# Sequence of D(1A) dopamine receptor (Homo sapiens) (P21728 whole entry, looked up): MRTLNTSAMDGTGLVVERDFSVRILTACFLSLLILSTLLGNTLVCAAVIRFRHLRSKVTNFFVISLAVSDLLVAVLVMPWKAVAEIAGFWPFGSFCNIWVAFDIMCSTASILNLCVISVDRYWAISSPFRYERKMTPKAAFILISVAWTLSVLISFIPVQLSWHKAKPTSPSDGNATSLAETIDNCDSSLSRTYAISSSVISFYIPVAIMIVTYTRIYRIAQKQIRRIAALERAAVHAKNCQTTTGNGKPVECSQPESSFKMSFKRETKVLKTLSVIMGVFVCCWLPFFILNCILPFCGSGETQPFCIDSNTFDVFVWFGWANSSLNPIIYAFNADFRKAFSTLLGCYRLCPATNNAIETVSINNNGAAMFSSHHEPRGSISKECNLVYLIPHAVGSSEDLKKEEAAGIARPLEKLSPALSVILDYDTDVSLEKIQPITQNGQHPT
# Method in brief: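 Extracted HEK293 DRD1 is incubated 1 h with compound and a tritiated or iodinated radioligand, then filtered and counted. Screening runs 25 uM in duplicate with on-plate positive and negative controls.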
# [2] = target: human Neurokinin, NK2 Receptor, TACR2 (gene 6865) (UniProt P21452); test: NVS_GPCR_hNK2: NovaScreen (NVS) G Protein-Coupled Receptor Assay for human Neurokinin, NK2 Receptor (AID 2283278);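 note: actives reduce bound radioligand signal relative to DMSO baseline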
# Sequence of human Neurokinin, NK2 Receptor, TACR2 (gene 6865) (P21452 whole entry, looked up): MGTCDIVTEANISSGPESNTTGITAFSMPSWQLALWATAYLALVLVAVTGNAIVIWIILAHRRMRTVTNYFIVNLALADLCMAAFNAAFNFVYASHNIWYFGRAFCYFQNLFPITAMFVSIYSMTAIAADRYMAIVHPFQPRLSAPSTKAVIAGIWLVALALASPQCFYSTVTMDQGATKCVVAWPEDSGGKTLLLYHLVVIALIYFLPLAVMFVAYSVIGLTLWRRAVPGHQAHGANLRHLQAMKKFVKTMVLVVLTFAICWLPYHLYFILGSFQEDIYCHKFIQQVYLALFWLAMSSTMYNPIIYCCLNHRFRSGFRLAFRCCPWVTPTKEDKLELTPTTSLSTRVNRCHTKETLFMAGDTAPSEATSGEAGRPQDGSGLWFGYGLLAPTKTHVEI
# Method in brief: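 Test chemicals displace a radioligand from receptor prepared from CHO cells in a cell-free format, read after 4 hours by scintillation counting on filters. Screening starts at 25 uM in duplicate, and active chemicals then go to concentration series.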
# [3] = target: human Adenosine A2a Receptor (AdoRA2a), ADORA2A (gene 135) (UniProt P29274); test: NVS_GPCR_hAdoRA2a: NovaScreen (NVS) G Protein-Coupled Receptor Assay for human Adenosine A2a Receptor (AdoRA2a) (AID 2283256)
# Sequence of human Adenosine A2a Receptor (AdoRA2a), ADORA2A (gene 135) (P29274 whole entry, looked up): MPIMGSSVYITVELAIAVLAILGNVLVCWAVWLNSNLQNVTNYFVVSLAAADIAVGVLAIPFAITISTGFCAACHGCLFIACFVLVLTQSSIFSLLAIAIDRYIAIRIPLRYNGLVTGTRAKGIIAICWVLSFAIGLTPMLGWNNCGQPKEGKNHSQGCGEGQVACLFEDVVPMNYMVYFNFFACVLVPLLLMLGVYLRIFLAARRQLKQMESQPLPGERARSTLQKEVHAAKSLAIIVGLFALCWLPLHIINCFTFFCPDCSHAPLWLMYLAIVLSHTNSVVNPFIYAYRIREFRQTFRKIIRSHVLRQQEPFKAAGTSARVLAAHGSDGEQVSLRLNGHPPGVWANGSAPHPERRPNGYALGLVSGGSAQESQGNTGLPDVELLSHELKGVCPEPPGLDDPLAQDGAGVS
# Method in brief: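 Radioligand displacement on HEK293-derived membrane protein, cell-free; filter-based scintillation counting 1.5 hours after dosing, loss of signal vs DMSO. Single-point duplicate screen at 25 uM, actives retested in concentration series.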
# [4] = target: human Thromboxane A2 Receptor (TXA2), TBXA2R (gene 6915) (UniProt P21731); test: NVS_GPCR_hTXA2: NovaScreen (NVS) G Protein-Coupled Receptor Assay for human Thromboxane A2 Receptor (TXA2) (AID 2283282);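 note: actives reduce bound radioligand signal relative to DMSO baseline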
# Sequence of human Thromboxane A2 Receptor (TXA2), TBXA2R (gene 6915) (P21731 whole entry, looked up): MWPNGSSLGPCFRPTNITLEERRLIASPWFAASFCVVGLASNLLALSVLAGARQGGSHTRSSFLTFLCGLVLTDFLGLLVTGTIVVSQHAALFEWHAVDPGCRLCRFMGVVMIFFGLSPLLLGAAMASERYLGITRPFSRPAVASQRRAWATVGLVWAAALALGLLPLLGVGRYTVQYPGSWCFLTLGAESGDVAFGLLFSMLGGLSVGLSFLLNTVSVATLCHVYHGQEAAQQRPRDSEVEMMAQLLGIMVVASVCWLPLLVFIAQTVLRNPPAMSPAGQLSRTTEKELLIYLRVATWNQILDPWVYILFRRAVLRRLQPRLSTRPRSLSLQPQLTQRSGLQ
# Method in brief: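 Screening ran at 25 uM in duplicate, with concentration series for confirmed actives. Each test measures radioligand binding to human platelet protein after 1 h, cell-free, using filter-based scintillation detection of signal loss relative to DMSO.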
# [5] = target: Muscarinic acetylcholine receptor M2 (Homo sapiens) (UniProt P08172); test: NVS_GPCR_hM2: NovaScreen (NVS) G Protein-Coupled Receptor Assay for human Muscarinic, M2 Receptor (AID 2283273)
# Method in brief: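 CHO membrane prep, radioligand + test compound, 1 h; filtration, scintillation count. Screen 25 uM duplicate → conc. series for actives. Readout: decrease in binding vs DMSO control.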
# [6] = target: human Phosphoinositide 3-kinase alpha (PI3Ka), PIK3CA (gene 5290) (UniProt P42336); test: NVS_ENZ_hPI3Ka: NovaScreen (NVS) Enzymatic Assay for human Phosphoinositide 3-kinase alpha (PI3Ka) (AID 2283196)
# Method in brief: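 Duplicate single-point screen (25 uM), then singleton dose-response (max 50 uM) for compounds meeting the threshold. Cell-free kinase reaction, 1 h; fluorescent mobility-shift readout.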
# [7] = target: human Vascular Endothelial Growth Factor Receptor 1 (VEGFR1), FLT1 (gene 2321) (UniProt P17948); test: NVS_ENZ_hVEGFR1: NovaScreen (NVS) Enzymatic Assay for human Vascular Endothelial Growth Factor Receptor 1 (VEGFR1) (AID 2283226)
# Sequence of human Vascular Endothelial Growth Factor Receptor 1 (VEGFR1), FLT1 (gene 2321) (P17948 whole entry, looked up): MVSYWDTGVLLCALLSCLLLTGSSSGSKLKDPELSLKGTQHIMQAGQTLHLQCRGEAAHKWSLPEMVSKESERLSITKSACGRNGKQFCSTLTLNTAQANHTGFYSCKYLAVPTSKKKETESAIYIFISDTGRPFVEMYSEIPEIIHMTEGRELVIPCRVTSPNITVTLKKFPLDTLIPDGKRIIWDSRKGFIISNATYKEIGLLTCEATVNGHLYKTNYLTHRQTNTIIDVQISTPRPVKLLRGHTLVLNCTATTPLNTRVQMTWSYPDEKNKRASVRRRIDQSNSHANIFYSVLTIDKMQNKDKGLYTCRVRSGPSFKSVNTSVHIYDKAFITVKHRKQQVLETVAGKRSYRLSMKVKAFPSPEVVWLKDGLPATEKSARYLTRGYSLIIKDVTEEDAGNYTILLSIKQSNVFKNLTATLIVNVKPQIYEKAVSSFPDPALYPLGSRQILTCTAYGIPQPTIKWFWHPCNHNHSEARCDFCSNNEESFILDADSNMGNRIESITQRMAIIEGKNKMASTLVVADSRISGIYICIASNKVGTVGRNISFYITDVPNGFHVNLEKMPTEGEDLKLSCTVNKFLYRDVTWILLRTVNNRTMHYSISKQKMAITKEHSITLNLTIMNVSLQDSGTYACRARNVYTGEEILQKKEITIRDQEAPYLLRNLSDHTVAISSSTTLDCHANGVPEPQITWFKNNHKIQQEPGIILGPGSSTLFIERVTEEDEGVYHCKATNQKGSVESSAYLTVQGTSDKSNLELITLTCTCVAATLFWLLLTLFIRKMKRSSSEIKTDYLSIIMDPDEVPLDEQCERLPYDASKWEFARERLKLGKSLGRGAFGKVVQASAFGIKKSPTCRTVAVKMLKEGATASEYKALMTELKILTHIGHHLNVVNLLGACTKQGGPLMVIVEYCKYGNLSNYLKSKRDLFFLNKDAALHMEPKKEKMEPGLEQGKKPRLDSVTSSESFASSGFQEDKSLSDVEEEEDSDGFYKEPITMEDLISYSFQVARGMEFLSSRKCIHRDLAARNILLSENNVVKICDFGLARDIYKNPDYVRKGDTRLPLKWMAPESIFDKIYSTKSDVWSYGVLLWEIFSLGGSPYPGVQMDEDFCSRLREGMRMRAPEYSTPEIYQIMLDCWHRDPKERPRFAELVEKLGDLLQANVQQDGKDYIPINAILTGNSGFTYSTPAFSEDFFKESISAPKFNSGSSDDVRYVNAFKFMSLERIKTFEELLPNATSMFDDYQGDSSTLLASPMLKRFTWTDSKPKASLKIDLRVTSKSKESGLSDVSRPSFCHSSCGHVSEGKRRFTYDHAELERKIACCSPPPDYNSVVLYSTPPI
# Method in brief: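 Cell-free assay of recombinant human VEGFR1 kinase with substrate, measured 1 h after dosing; fluorescence with electrophoretic mobility-shift separation of substrate and product, referenced to DMSO; primary screen at 25 uM in duplicate, actives then run in concentration series.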
# [8] = target: human Phosphodiesterase 10 (PDE10), PDE10A (gene 10846) (UniProt Q9Y233); test: NVS_ENZ_hPDE10: NovaScreen (NVS) Enzymatic Assay for human Phosphodiesterase 10 (PDE10) (AID 2283195)
# Sequence of human Phosphodiesterase 10 (PDE10), PDE10A (gene 10846) (Q9Y233 whole entry, looked up): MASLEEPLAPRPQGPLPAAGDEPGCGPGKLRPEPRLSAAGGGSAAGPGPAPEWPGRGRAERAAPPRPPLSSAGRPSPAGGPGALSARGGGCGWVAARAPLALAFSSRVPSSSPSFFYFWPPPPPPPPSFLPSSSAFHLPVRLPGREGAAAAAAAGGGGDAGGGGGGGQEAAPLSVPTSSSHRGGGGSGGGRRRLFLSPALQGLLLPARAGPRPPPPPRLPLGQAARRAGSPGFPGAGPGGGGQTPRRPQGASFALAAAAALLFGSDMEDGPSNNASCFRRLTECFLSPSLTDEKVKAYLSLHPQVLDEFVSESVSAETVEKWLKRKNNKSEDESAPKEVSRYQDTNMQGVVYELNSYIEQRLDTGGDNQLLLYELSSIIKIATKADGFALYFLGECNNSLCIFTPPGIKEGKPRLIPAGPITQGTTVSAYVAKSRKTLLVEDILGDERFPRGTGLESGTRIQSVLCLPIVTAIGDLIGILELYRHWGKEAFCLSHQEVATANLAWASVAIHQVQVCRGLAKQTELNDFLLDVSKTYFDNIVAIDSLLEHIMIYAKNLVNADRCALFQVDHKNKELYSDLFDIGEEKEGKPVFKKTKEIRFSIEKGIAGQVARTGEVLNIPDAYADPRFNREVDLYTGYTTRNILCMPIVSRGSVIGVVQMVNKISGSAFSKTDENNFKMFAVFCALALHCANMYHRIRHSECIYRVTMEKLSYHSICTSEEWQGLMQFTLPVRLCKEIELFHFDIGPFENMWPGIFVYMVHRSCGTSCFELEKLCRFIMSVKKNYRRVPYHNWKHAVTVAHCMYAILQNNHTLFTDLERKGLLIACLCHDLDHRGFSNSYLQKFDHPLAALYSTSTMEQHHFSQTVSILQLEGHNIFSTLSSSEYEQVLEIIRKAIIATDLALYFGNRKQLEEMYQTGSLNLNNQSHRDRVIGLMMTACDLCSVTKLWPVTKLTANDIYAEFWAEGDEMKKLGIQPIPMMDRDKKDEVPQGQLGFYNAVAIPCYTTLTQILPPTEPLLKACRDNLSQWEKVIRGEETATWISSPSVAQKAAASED
# Method in brief: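 PDE10A, cell-free; 1 h incubation; fluorescence intensity + electrophoretic mobility shift separating substrate/product; DMSO = baseline; 25 uM duplicate primary, CRC up to 50 uM.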
# [9] = target: sheep Cyclooxygenase-1 (Cox1), PTGS1 (gene 443551) (UniProt P05979); test: NVS_ENZ_oCOX1: NovaScreen (NVS) Enzymatic Assay for sheep Cyclooxygenase-1 (Cox1) (AID 2283239);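 note: actives reduce cyclooxygenase activity so potencies are for inhibitors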
# Method in brief: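 Tested in duplicate at 25 uM, then in concentration series if active, against seminal vesicle extract from sheep. Enzyme activity was measured colorimetrically at 0.66 hour and normalised to DMSO.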
# [10] = target: human Adenosine A1 Receptor (AdoRA1), ADORA1 (gene 134) (UniProt P30542); test: NVS_GPCR_hAdoRA1: NovaScreen (NVS) G Protein-Coupled Receptor Assay for human Adenosine A1 Receptor (AdoRA1) (AID 2283254)
# Sequence of human Adenosine A1 Receptor (AdoRA1), ADORA1 (gene 134) (P30542 whole entry, looked up): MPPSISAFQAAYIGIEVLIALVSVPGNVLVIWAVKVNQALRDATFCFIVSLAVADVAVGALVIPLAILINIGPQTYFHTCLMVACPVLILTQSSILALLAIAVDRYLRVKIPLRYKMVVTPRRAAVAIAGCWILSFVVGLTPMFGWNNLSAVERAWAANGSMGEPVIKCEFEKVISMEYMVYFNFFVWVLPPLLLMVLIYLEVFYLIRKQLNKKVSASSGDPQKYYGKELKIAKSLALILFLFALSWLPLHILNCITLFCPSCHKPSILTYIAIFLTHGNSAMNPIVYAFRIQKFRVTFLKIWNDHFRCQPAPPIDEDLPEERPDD
# Method in brief: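 Each chemical is first tested twice at 25 uM, actives later in dilution series, against a radioligand bound to human cortex membranes; after 1 h, filter-retained counts are compared with DMSO controls, lower signal indicating displacement.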
# [11] = target: human Matrix Metalloproteinase-9 (MMP9), MMP9 (gene 4318) (UniProt P14780); test: NVS_ENZ_hMMP9: NovaScreen (NVS) Enzymatic Assay for human Matrix Metalloproteinase-9 (MMP9) (AID 2283190);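 note: cell-free recombinant MMP9 protease activity read by fluorescent substrate signal; active means inhibition seen as loss of fluorescence signal versus DMSO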
# Sequence of human Matrix Metalloproteinase-9 (MMP9), MMP9 (gene 4318) (P14780 whole entry, looked up): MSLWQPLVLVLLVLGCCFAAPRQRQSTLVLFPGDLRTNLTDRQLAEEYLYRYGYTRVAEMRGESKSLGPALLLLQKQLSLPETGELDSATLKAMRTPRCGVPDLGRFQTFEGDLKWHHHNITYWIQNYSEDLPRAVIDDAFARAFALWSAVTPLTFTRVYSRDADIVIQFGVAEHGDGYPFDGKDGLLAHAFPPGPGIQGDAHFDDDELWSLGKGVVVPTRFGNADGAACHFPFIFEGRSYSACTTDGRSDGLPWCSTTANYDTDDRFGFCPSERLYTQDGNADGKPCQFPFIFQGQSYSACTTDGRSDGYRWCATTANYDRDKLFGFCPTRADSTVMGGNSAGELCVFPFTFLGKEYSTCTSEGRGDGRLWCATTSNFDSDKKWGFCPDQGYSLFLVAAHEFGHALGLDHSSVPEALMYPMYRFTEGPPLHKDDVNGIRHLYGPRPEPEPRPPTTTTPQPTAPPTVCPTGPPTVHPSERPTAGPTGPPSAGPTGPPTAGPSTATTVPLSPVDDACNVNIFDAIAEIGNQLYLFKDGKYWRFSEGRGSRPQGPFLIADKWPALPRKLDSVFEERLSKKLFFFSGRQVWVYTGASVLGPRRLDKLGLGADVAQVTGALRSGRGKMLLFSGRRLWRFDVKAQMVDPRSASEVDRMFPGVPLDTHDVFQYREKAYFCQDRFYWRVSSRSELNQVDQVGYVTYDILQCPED
# Method in brief: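 Screening concentration 25 uM, duplicate wells, then dose series for confirmation. Cell-free enzymatic reaction measured by fluorescence intensity 1 h post-dosing; decreased signal versus DMSO taken as activity.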
# [12] = target: guinea pig Leukotriene D4 Receptor (LTD4), CYSLTR1 (gene 100135514) (UniProt Q2NNR5); test: NVS_GPCR_gLTD4: NovaScreen (NVS) G Protein-Coupled Receptor Assay for guinea pig Leukotriene D4 Receptor (LTD4) (AID 2283248)
# Method in brief: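 Radioligand displacement on guinea pig lung membranes, 1 h incubation, filtration and scintillation counting; DMSO as negative control. Duplicate 25 uM primary screen, then singleton concentration-response up to 50 uM.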
# [13] = target: Tyrosine-protein phosphatase non-receptor type 11 (Homo sapiens) (UniProt Q06124); test: NVS_ENZ_hPTPN11: NovaScreen (NVS) Enzymatic Assay for human Protein Tyrosine Phosphatase Non-receptor Type 11 (PTPN11) (AID 2283202)
# Method in brief: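 Recombinant human PTPN11 activity on a fluorescent substrate, with substrate/product separated by electrophoretic mobility shift; read 0.5 h after dosing, loss of signal vs DMSO. Duplicate 25 uM screen, then concentration-response up to 50 uM.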
# [14] = target: Tyrosine-protein phosphatase non-receptor type 12 (Homo sapiens) (UniProt Q05209); test: NVS_ENZ_hPTPN12: NovaScreen (NVS) Enzymatic Assay for human Protein Tyrosine Phosphatase Non-receptor Type 12 (PTPN12) (AID 2283204)
# Method in brief: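 Single-concentration duplicates (25 uM) preceded singleton concentration-response up to 50 uM for chemicals passing threshold. Cell-free recombinant PTPN12 activity was read 1.33 h after dosing via fluorescence after mobility-shift separation; loss of signal versus DMSO.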
# [15] = target: human Vascular Endothelial Growth Factor Receptor 3 (VEGFR3), FLT4 (gene 2324) (UniProt P35916); test: NVS_ENZ_hVEGFR3: NovaScreen (NVS) Enzymatic Assay for human Vascular Endothelial Growth Factor Receptor 3 (VEGFR3) (AID 2283229)
# Method in brief: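 Cell-free recombinant VEGFR3 kinase reaction with fluorescent substrate, read 1 h after dosing by electrophoretic mobility shift separation of substrate and product. Single-concentration duplicate screen at 25 uM, then concentration-response up to 50 uM; loss of activity versus DMSO.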
# [16] = target: human Vascular Endothelial Growth Factor Receptor 2 (VEGFR2), KDR (gene 3791) (UniProt P35968); test: NVS_ENZ_hVEGFR2: NovaScreen (NVS) Enzymatic Assay for human Vascular Endothelial Growth Factor Receptor 2 (VEGFR2) (AID 2283230)
# Method in brief: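 Cell-free recombinant VEGFR2 kinase, fluorescent substrate with electrophoretic mobility-shift separation; read 1 h after dosing. Screened at 25 uM in duplicate, hits to concentration-response up to 50 uM; loss-of-signal versus DMSO.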
# [17] = target: sheep Cyclooxygenase-2 (Cox2), PTGS2 (gene 443460) (UniProt P79208); test: NVS_ENZ_oCOX2: NovaScreen (NVS) Enzymatic Assay for sheep Cyclooxygenase-2 (Cox2) (AID 2283231)
# Method in brief: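 Compounds were first run at 25 uM in duplicate against tissue-extracted ovine COX-2; those passing a preset inhibition threshold went to singleton concentration-response testing with a 50 uM maximum. Read-out: absorbance at 0.66 hour.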
# [18] = target: human Endothelin Receptor Type A (ETA), EDNRA (gene 1909) (UniProt P25101); test: NVS_GPCR_hETA: NovaScreen (NVS) G Protein-Coupled Receptor Assay for human Endothelin Receptor Type A (ETA) (AID 2283265)
# Method in brief: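 Cell-free radioligand displacement using SH-SY5Y-derived protein, 3 h incubation, filter-based scintillation counting. Primary screen in duplicate at 25 uM; actives then run in concentration-response up to 50 uM; loss of binding fitted versus DMSO.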
# [19] = target: Muscarinic acetylcholine receptor M1 (Homo sapiens) (UniProt P11229); test: NVS_GPCR_hM1: NovaScreen (NVS) G Protein-Coupled Receptor Assay for human Muscarinic, M1 Receptor (AID 2283270)
# Method in brief: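 Cell-free radioligand displacement using membrane protein extracted from CHO cells, read by filter-based scintillation counting 1 h after dosing. Loss of bound signal fitted versus DMSO; primary screen single concentration 25 uM in duplicate, actives followed by concentration series.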
# [20] = target: guinea pig Opioid, Kappa 1 Receptor (OpiateK), OPRK1 (gene 100135587) (UniProt P41144); test: NVS_GPCR_gOpiateK: NovaScreen (NVS) G Protein-Coupled Receptor Assay for guinea pig Opioid, Kappa 1 Receptor (OpiateK) (AID 2283252);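 note: radioligand displacement from kappa opioid receptor in guinea pig cerebellar membranes; active means reduced radioligand binding relative to DMSO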
# Method in brief: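 Signal is scintillation counts of filter-trapped radioligand bound to guinea pig cerebellar membrane receptor, measured 2 hours post-dosing. Activity is loss of binding versus DMSO, first at 25 uM in duplicate, then as concentration series for actives.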
structure (smiles),measurement,setting,value
CCN(CC)c1ccc(N=Nc2ccccc2)cc1,outcome,[1],inactive
same,outcome,[2],inactive
CCOC(C=C(C)CCC=C(C)C)OCC,outcome,[3],inactive
same,outcome,[4],inactive
Nc1c(Br)cc([N+](=O)[O-])cc1Br,outcome,[3],inactive
Oc1ccc(C2(c3ccc(O)c(C4CCCCC4)c3)CCCCC2)cc1C1CCCCC1,outcome,[1],inactive
same,AC50,[5],8.57 µM (active)
same,AC50,[2],16.2 µM (active)
O=C1c2c(O)ccc(Nc3ccc(CCO)cc3)c2C(=O)c2c([N+](=O)[O-])ccc(O)c21,AC50,[6],2.07 µM (active)
same,AC50,[7],0.885 µM (active)
same,outcome,[4],inactive
CCN(CC)c1ccc2c(c1)Oc1cc(N(CC)CC)ccc1C21OC(=O)c2ccccc21,outcome,[8],inactive
same,outcome,[4],inactive
O=C1OC(=O)c2ccc3c4c(ccc1c24)C(=O)OC3=O,outcome,[2],inactive
CC1=CC2C3C=CC(C3)C2C1C (centres undefined),AC50,[9],30.4 µM (active)
Brc1ccccn1,outcome,[8],inactive
O=C1c2ccccc2C(=O)c2c(Cl)cccc21,AC50,[10],13.3 µM (active)
O=C1C=CC(=O)N1c1ccc(Cc2ccc(N3C(=O)C=CC3=O)cc2)cc1,AC50,[11],2.59 µM (active)
same,outcome,[8],inactive
same,AC50,[1],25 µM (active)
same,AC50,[2],28.4 µM (active)
CCOCN(C(=O)CS(=O)(=O)O)c1c(C)cccc1CC,outcome,[4],inactive
O=C(c1ccccc1)c1ccc(O)cc1O,AC50,[11],13.7 µM (active)
same,outcome,[12],inactive
same,outcome,[10],inactive
same,AC50,[3],29.7 µM (active)
same,outcome,[4],inactive
CC(=O)CCC(C)C,outcome,[11],inactive
CN1CN(C)CN(C)C1,outcome,[1],inactive
OCCC(O)CO (centres undefined),AC50,[1],37.4 µM (active)
Cc1ccc(O)c(-n2nc3ccccc3n2)c1,AC50,[11],9.4 µM (active)
Cc1cc(O)c(C(C)(C)C)cc1C(C)(C)C,outcome,[6],inactive
CCC(C)CO (centres undefined),AC50,[11],6.58 µM (active)
same,outcome,[10],inactive
Nc1cccnc1N,outcome,[8],inactive
same,AC50,[10],9.6 µM (active)
CCCCCCCCCCCCCC[P+](CCCC)(CCCC)CCCC,AC50,[11],2.12 µM (active)
same,AC50,[13],14.8 µM (active)
same,AC50,[14],18.5 µM (active)
same,AC50,[7],10 µM (active)
same,AC50,[15],17.5 µM (active)
same,AC50,[16],11.4 µM (active)
same,AC50,[17],5.19 µM (active)
same,AC50,[18],6.26 µM (active)
same,AC50,[19],1.02 µM (active)
O=C=Nc1cccc2c(N=C=O)cccc12,outcome,[1],inactive
same,AC50,[4],0.672 µM (active)
Cc1ccc(S(=O)(=O)C(I)I)cc1,outcome,[20],inactive
same,AC50,[10],33.2 µM (active)
same,AC50,[1],6.43 µM (active)
O=C(Cl)c1ccc(Cl)cc1Cl,outcome,[8],inactive
Oc1ccc2c(c1)CCC2,outcome,[1],inactive
same,outcome,[4],inactive
CC(=O)c1ccccc1N,outcome,[4],inactive
CC(C)CCCC(C)CCO (centres undefined),AC50,[11],6.27 µM (active)
same,outcome,[9],inactive
Nc1cc([N+](=O)[O-])cc(Cl)c1O,outcome,[8],inactive
C#CC(O)CCC (centres undefined),outcome,[8],inactive
C=CCOC(=O)CC(C)C,outcome,[7],inactive
CCCCCCCCn1sc(Cl)c(Cl)c1=O,outcome,[17],inactive
same,outcome,[18],inactive
c1ccc(C[P+](c2ccccc2)(c2ccccc2)c2ccccc2)cc1,AC50,[20],1.98 µM (active)
same,outcome,[1],inactive
same,AC50,[5],1.22 µM (active)
same,outcome,[4],inactive
C[C@]12CC[C@H]3C(=CCc4cc(O)ccc43)[C@@H]1CCC2=O,outcome,[12],inactive
CCN(CC)c1ccc(C=O)c(O)c1,outcome,[1],inactive
same,outcome,[4],inactive
CCN(CC)c1ccc(C=O)cc1,AC50,[4],4.65 µM (active)
